Bioassay records deposited in PubChem by several laboratories.
Shown are actives, neighbours in structure and some others; about 0.76% of the full set was active somewhere.
UGM FP inh: M. tuberculosis UGM enzyme inhibitors, primary screen, biochemical, fluorescence polarization, single point; UDP-galactopyranose mutase (Mycobacterium tuberculosis (strain ATCC 25618 / H37Rv)), …; inhibition, % at 10 µM; purified UGM, fluorescence polarization probe displacement; actives 0.06% (n = 320,000); in the data active means inhibition above about 10%, passing the limit was not always enough; inconclusive means no clear call, values can overlap the other calls
Mtb betalactam: beta-lactam sensitization of Mtb H37Rv, H37Rv; inhibition, % at 25 µM; actives 0.27% (n = 330,000); AID 434955, 2010; M. tuberculosis H37Rv growth with meropenem, percent inhibition; call rule not given here;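 further: growth measured after seven days incubation then overnight dye step; 0% = bacteria only wells and 100% = bacteria with antibiotic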
Rv3671c protease: Rv3671c serine protease inhibitors, primary screen, biochemical, fluorescence polarization, M. tuberculosis H37Rv | P9WHR9 | inhibition, % at 5.96 µM | actives 0.048% (n = 320,000) | AID 2606, 2010; in the data active means inhibition above about 38%;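 further: extracellular domain of Rv3671c used as enzyme; 0% = enzyme with DMSO and 100% = no enzyme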
Target sequence (P9WHR9 whole entry, looked up, the tested form may be a part): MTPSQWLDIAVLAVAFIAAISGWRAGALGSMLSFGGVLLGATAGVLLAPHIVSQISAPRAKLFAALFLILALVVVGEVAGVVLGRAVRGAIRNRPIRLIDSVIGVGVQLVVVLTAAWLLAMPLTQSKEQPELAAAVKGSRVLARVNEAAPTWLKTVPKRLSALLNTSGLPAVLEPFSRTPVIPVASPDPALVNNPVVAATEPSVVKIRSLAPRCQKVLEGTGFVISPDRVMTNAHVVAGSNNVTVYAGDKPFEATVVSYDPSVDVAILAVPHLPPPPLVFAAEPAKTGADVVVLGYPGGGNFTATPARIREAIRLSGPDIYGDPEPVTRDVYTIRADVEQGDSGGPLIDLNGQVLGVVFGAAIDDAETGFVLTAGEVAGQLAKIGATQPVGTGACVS
PrP 5UTR inh: inhibition of PrP 5' UTR reporter expression | cell-based PrP 5' UTR mRNA reporter, plate reader | inhibition, % (no concentration beside the values) | actives 0.35% (n = 340,000); in the data active means inhibition above about 52%; further: 0 = median of the neutral control wells
Vc quorum ag: inducers of Vibrio cholerae quorum light production without autoinducers, primary screen, BH1578 luxS cqsA deficient, single point | AID 588436, 2011 | V. cholerae BH1578 lux reporter, luminescence, 6 h | activation, % at 18.7 µM | actives 0.16% (n = 350,000); in the data active means activation mostly above about 9.7%, no sharp cut-off; inconclusive means no clear call, values can overlap the other calls; inactive means mostly below about 3.7%
FadD28 binding: inhibitors of FadD28 bisubstrate probe binding, primary screen, biochemical, fluorescence polarization, single point. Mycobacterium tuberculosis FadD28 fatty-acid-AMP ligase. inhibition, % at 12.5 µM. actives 0.22% (n = 360,000); in the data active means inhibition above about 8.5%, passing the limit was not always enough; inconclusive means no clear call, values can overlap the other calls
PrP 5UTR single: prion 5' UTR mRNA inhibition, cherry-pick retest; shares compounds with PrP 5UTR inh; cell-based prion protein 5' UTR reporter, plate reader; inhibition, % at 2.5 µM; actives 48% (n = 1,100); in the data active means inhibition above about 54%; inconclusive means no clear call, values can overlap the other calls
* marks the source's active call; other numbers are inactive results; i = inactive; ? = inconclusive; . = not tested or not shown.

SMILES	UGM FP inh	Mtb betalactam	Rv3671c protease	PrP 5UTR inh	Vc quorum ag	FadD28 binding	PrP 5UTR single
COc1ccccc1CCc1nnc(CCC(=O)N(C)Cc2cccc3ncccc23)o1	-1	-1	9	58*	0	0	-26
Cc1nc2c(-c3ccccc3)cnn2c(N)c1-c1ccccc1	4	30	.	65*	0	1	10
N/C(=N\OC(=O)c1ccc2ccccc2c1)c1ccccn1	-2	55	-4	53*	0	-3	40
CCCCC[C@@H](O)c1cc2ccccc2c(=O)o1	5	-8	-1	-30	0	-1	.
Cc1cc(/C=N/Nc2ccc([N+](=O)[O-])cn2)c(C)n1-c1ccccc1	-3	3	8	-90	i	-6	.
CCCCCOc1ccc(C(=O)NCC(=O)NCC(=O)OCC)cc1	1	99	-1	-17	i	-2	.
C=CCn1c(C)cc(C(=O)CN2C(=O)c3ccccc3S2(=O)=O)c1C	0	6	2	92*	i	-3	92*
O=c1oc(-c2ccccc2)nc2c1C1(CCCCC1)Cc1ccccc1-2	-2	11	-9	5	0	0	.
CC(C)(C)c1ccc(OCC(=O)Nc2ccc3c4c(cccc24)C(=O)NC3=O)cc1	.	.	.	-49	0	-4	.
CSCCC(NS(=O)(=O)c1cccs1)C(=O)NCc1ccc(C)cc1 (stereo not drawn)	-3	?	-34	-14	i	-2	.
COC(=O)C/C=C/N(Cc1ccccc1OC)S(=O)(=O)CCl	.	.	.	-20	0	-3	.
CN(C(=O)CSc1nnc(Cc2ccccc2F)n1N)C1CCCCC1	0	7	0	-4	.	0	.
Cc1[nH]c2ccccc2c1CC#N	0	2	10	-17	0	-1	.
CCOc1ccccc1/C=C(/NC(=O)c1ccccc1)C(=O)N(CC)CC	0	?	2	-29	i	0	.
Cc1ccc(NC2CCCN(C(=O)c3ccc(C)c(N4CCNC4=O)c3)C2)cc1C (stereo not drawn)	-3	-10	-1	-14	0	0	.
CCCCCOC(=O)c1[nH]c2c(c1C)C(=O)CC(c1ccco1)C2 (stereo not drawn)	-1	5	-17	59*	0	-3	79*
CC(CC(F)(F)F)N1CCC(n2nccc2NC(=O)CCCc2ccccc2)CC1 (stereo not drawn)	-1	?	7	-8	1	-2	.
COc1ccc(CNc2ncnc3c2[nH]c2ccccc23)cc1	0	5	-1	.	-1	-3	.
N/C(=N\OC(=O)c1ccc([N+](=O)[O-])cc1Cl)c1ccccn1	1	9	-1	65*	0	-3	?
CCn1c(C)cc(C(=O)CN2C(=O)c3ccccc3S2(=O)=O)c1C	1	-10	-1	67*	-3	-2	69*
CCCCCN(C(=O)CCC(=O)OCC(=O)Nc1cccc(CC)c1)c1c(N)n(CCCC)c(=O)[nH]c1=O	1	-4	8	-6	i	-1	.
O=C(NNC(=O)c1ccc2ccccc2c1O)Nc1ccc(F)cc1	1	-13	-3	-19	-1	2	.
CC1OC(OC2C(O)CC(OC3C(O)CC(OC4CCC5(C)C(CCC6C5CCC5(C)C(C7=CC(=O)OC7)C(O)CC65O)C4)OC3C)OC2C)CC(O)C1O (stereo not drawn)	.	.	.	94*	.	0	86*
O=C(OC1CCCC1)c1ccc(Cl)cc1Cl	.	.	.	3	i	0	.
Cc1cc(NC(=O)c2ccc(Br)c([N+](=O)[O-])c2)no1	0	2	-2	83*	i	1	-7
SMILES	UGM FP inh	Mtb betalactam	Rv3671c protease	PrP 5UTR inh	Vc quorum ag	FadD28 binding	PrP 5UTR single
c1ccc(Nc2cccc3c(Nc4ccccc4)cccc23)cc1	1	6	7	-3	-2	-2	.
Cc1ccc(/C([O-])=C(/C(=S)NCc2ccc3c(c2)OCO3)[n+]2ccc(N(C)C)cc2)c(C)c1	3	0	0	66*	2	1	-10
CCOCCOC(=O)c1[nH]c2c(c1C)C(=O)CC(c1cccs1)C2 (stereo not drawn)	1	2	-9	65*	0	-1	87*
Cc1csc(NC(=O)c2ccc(N3CCCC3=O)cc2)n1	-3	-1	-3	56*	0	-2	?
COC(=O)c1[nH]c2c(c1C)C(=O)CC(c1cccc(OC)c1)C2 (stereo not drawn)	0	0	-1	74*	0	-3	88*
CO[C@@H]1[C@@H](OC(N)=O)[C@@H](O)[C@H](Oc2ccc3c(O)c(NC(=O)c4ccc(O)c(CC=C(C)C)c4)c(=O)oc3c2C)OC1(C)C	.	.	.	.	-1	-1	.
Cc1ccsc1C(=O)OCC(=O)c1cc(C)n(C)c1C	3	-1	-6	59*	i	-3	63*
Cc1cccc2cc(C#N)c(SCC(=O)N3CC(=O)Nc4ccccc43)nc12	4	15	-49	64*	i	-2	81*
Cc1ccc(NC(=O)C2CCCN(S(=O)(=O)c3cnc[nH]3)C2)c(Br)c1 (stereo not drawn)	0	0	-4	73*	0	-3	-1
COc1ccc(C2CC(=O)Oc3cc4c(cc32)OCO4)cc1 (stereo not drawn)	.	.	.	53*	-1	-1	-7
COc1ccc(CNC(=O)C2CCN(S(=O)(=O)c3ccccc3)CC2)cc1	1	-9	-1	1	.	-2	.
O=C(Nc1cccc(C(=O)O)c1)Nc1ccc2c(c1)OCO2	6	-5	6	84*	0	-1	73*
Cc1ccc(S(=O)(=O)c2cc3ccccc3oc2=O)cc1	-1	3	1	-4	0	-1	.
CC(=O)Nc1ccc(SCC(=O)c2cc(C)n(-c3ccccc3F)c2C)cc1	3	5	-10	68*	-1	-6	21
Cc1ccc(-c2nc(-c3ccccn3)no2)cc1	0	4	-2	86*	i	-3	91*
COc1ccccc1/C=C1\SC(=S)N(CCC(=O)Nc2ccc(C(=O)O)c(O)c2)C1=O	1	32	-47	-4	-2	-6	.
N#Cc1c(NCc2ccccc2)ccnc1Cl	0	2	10	-9	0	-2	.
COc1cc(-c2noc(C)c2-c2ccc(N(C)C)nc2)cc(OC)c1OC	1	-1	8	67*	i	-2	90*
O=C(c1ccccc1Cl)N1N=C(c2cccs2)CC1c1cccc(O)c1 (stereo not drawn)	2	3	-13	1	i	-9	.
CCc1ccc(C(=O)Nc2nc3ccccc3[nH]2)cc1	1	94	-5	63*	i	-4	?
CS(=O)(=O)Nc1ccccc1C(=O)OCC(=O)N1CCC(c2ccccc2)=N1	-1	-3	-7	-8	1	-6	.
O=S(=O)(NCCN1CCOCC1)c1cc(Cl)c(Cl)cc1Cl	-1	-2	17	-8	i	-2	.
